NPYLR7 agonist: mosquito NPYLR7 agonism. AID 1259423. hit rate 0.15% among 270,000. HEK293T NPYLR7/Galpha15, GCaMP6s calcium fluorescence. activation, % at 10 µM; in the data active = activation above about 40%
hcGAS lum: inhibitors of human cGAS; inhibition, % at 12.5 µM; recombinant h-cGAS, ATP depletion, Kinase-Glo luminescence; hit rate 0.081% among 290,000; AID 1259398; Q8N884
Target sequence (Q8N884 whole entry, looked up): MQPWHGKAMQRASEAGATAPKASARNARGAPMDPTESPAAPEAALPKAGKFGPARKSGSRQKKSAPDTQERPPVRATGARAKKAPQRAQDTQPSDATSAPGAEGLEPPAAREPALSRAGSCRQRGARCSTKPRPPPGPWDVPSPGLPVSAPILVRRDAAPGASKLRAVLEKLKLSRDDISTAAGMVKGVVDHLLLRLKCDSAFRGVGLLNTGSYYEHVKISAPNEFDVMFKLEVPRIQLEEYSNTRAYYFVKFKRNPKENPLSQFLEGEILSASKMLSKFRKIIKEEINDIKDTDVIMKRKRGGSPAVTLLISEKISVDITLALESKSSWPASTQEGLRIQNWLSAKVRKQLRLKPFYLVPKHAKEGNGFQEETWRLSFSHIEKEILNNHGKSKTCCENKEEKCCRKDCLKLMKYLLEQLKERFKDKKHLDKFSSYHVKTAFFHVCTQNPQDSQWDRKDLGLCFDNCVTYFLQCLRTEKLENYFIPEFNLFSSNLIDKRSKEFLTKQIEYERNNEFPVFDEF
mcGAS inh: inhibitors of mouse cGAS | Q8C6L5 | recombinant cGAS, Kinase-Glo ATP depletion luminescence | inhibition, % at 12.5 µM | hit rate 0.15% among 160,000 | AID 1259399
A number is an active result; n = inactive; x = no result given; ! = repeats disagree. Compounds with a hit are over-represented: about 0.24% of the library has one in this group of screens. Rule as the data show it, unless noted: active = inhibition above about 40%; inactive = the rest.

SMILES | NPYLR7 agonist | hcGAS lum | mcGAS inh
O=c1c(Cl)c(NCC2COc3ccccc3C2)cnn1-c1ccccc1 (configuration not stated) | n | n | x
O=C(CC1SC(=O)NC1=O)Oc1ccc(/C=C2\SC(=O)NC2=S)cc1 (configuration not stated) | 158 | 44 | x
Cc1ccc(CNC(=O)C2CCN(c3ncnc4c3sc3ncccc34)CC2)cc1 | n | n | n
CC(C)Oc1nc(-c2ccco2)n(-c2ccc(N)cc2)n1 | n | n | x
O=C(c1cccc([N+](=O)[O-])c1)N1CCN(C(C(=O)N2CCCC2)C2CCCC2)CC1 (configuration not stated) | n | n | n
S=c1n(CN2CCCC2c2ccccc2)cc2ccccn12 (configuration not stated) | n | 55 | x
COc1ccc(C(=O)N2C[C@@H]3CN(CC(C)C)CC[C@]3(CO)C2)c(OC)n1 | x | n | n
Nc1nc(-c2ccncc2)cs1 | n | n | x
O=c1c2nnn(-c3ccc(Cl)cc3)c2ncn1Cc1cccc2ccccc12 | n | n | n
N#CC1C(=N)SC(=N)C(C#N)C1c1cccc(Cl)c1Cl (configuration not stated) | n | n | n
COc1ccc(Cl)cc1Nc1nnc(-c2cc3c(ccc4ccccc43)oc2=O)s1 | 59 | n | n
CN1C(=S)N(C2CCCCC2)C(=O)/C1=C\c1ccc2c(c1)OCO2 | 46 | n | n
CC(C)NC(=O)CSc1ncnc2scc(-c3ccc(Cl)cc3)c12 | n | n | n
CCCN(C(=O)/C=C/c1ccccc1)C(C)C(=O)Nc1ccccc1 (configuration not stated) | n | n | x
COc1cc(C=CC(=O)c2ccc(F)cc2)ccc1OC(F)F | n | n | x
CCC(C(=O)N1CCN(CC(OCc2ccc(C(=O)OC)cc2)c2ccc(Cl)cc2)CC1)c1ccccc1 (configuration not stated) | x | n | 88
C=CCN(Cc1csc(COc2ccccc2C(C)C)n1)C(=O)Nc1ccc(C)cc1 | n | n | n
Cc1nc(CN2CC(OCc3ccncc3)CN(Cc3ccc4c(c3)CCO4)CC2=O)cs1 (configuration not stated) | n | n | n
CC(C)(C)C1CCc2sc(C(=O)NN3C(=O)NC4(CCCCC4)C3=O)cc2C1 (configuration not stated) | n | n | x
CC(C)C(C(=O)O)n1c(O)c(C2=c3cc(Br)ccc3=NC2=O)sc1=S (configuration not stated) | n | n | n
Cc1cccc(OCC(=O)N2CCOC(COCc3c(Cl)cccc3Cl)C2)c1 (configuration not stated) | n | n | n
CCOC(=O)c1cc(C(=O)OCC)c2c(C)cc(C)cc(C)c1-2 | n | n | x
O=S(=O)(Nc1cc(Sc2ncn[nH]2)c(O)c2ccccc12)c1ccc(Br)cc1 | n | n | 44
COCCCN1COc2ccc3c(c2C1)O/C(=C\c1cc(OC)c(OC)c(OC)c1)C3=O | 61 | n | n
C=CCOCC(O)CN(Cc1ccc2c(c1)OCO2)Cc1cc(C)ccc1C (configuration not stated) | n | n | n
SMILES | NPYLR7 agonist | hcGAS lum | mcGAS inh
COc1ccc(CN2C(=O)c3ccccc3C2=O)cc1F | n | n | x
CCC1CN(C(=O)c2cc(C(C)C)no2)CCC(=O)N1Cc1ccccc1 (configuration not stated) | n | n | n
O=C(O)CN1C(=O)/C(=C2\SC(=S)NC2=O)c2ccccc21 | n | n | 103
CCOP(=O)(CNS(=O)(=O)c1ccc(F)c(Cl)c1)OCC | n | n | n
CCN1CC(=Cc2cc(C)n(C3CC3)c2C)C(=O)C(=Cc2cc(C)n(C3CC3)c2C)C1 | 48 | n | x
C#CCOCC(O)CN(Cc1ccc(F)cc1)Cc1ccc2c(c1)OCO2 (configuration not stated) | n | n | 77
O=c1c2ccccc2oc2ccccc12 | n | n | n
COc1ccc([N+](=O)[O-])cc1NC(=O)CCl | n | n | 44
CCOc1ccccc1CN(CC)Cc1coc2ccccc2c1=O | n | n | x
COc1ccccc1Oc1cnn(C)c(=O)c1Nc1cccc(C(=O)NCc2ccncc2)c1 | n | n | n
O=C(Nc1ccccc1I)c1c2c(nc3ccccc13)CCCC2 | n | n | n
N#CC1C(=N)SC(=N)C(C#N)C1c1ccc(Cl)cc1Cl (configuration not stated) | 164 | n | x
O=C(O)C1=CC(=C(c2ccc(O)c(C(=O)O)c2)c2ccc(O)c(C(=O)O)c2)C=CC1=O | n | 80 | 106
CCOC(=O)CCC(=O)N1CCN(C(=O)c2cc3ccoc3n2Cc2ccc(C)cc2)CC1C (configuration not stated) | n | n | n
Cc1cc(O)c(C=O)c2c1C(=O)Oc1c(C)c(O)c3c(c1O2)C(O)OC3=O (configuration not stated) | n | 42 | x
COc1cccc(C(=O)N(CCN(C)C)Cc2c(-c3ccccc3)noc2N2CCCC2)c1 | n | n | n
Cc1nn(C)c(Cl)c1S(=O)(=O)N1CCN2CCN(C)CC2C1 (configuration not stated) | n | n | x
O=C1N=c2ccc(F)cc2=C1c1sc(=S)[nH]c1O | n | n | 100
CCOc1cc(S(=O)(=O)NCc2ccco2)c(OCC)cc1C | n | n | x
O=c1oc2c(CN3CCN(CCO)CC3)c(O)ccc2cc1-c1ccccn1 | n | n | x
CC(OC(=O)CNC(=O)c1ccc(C(C)(C)C)cc1)C(=O)N1CCCC1 (configuration not stated) | n | n | x
CCN1C(=O)/C(=C2\SC(=S)NC2=O)c2ccccc21 | n | n | n
C=CCN1C(=O)C(Cc2ccc(OC)cc2)S/C1=N\N=C/c1ccco1 (configuration not stated) | n | n | n
Cc1csc(C(C#N)C(=O)c2cn(CC(=O)C(C)(C)C)nn2)n1 (configuration not stated) | n | 45 | n
Cc1ccc(C(=O)NN2C(=O)C3C4C=CC(C5CC45)C3C2=O)cc1 (configuration not stated) | n | n | n
SMILES | NPYLR7 agonist | hcGAS lum | mcGAS inh
CCOC(=O)c1ccccc1-c1c2ccc(=N)cc-2oc2cc(N)ccc12 | 120 | n | n
COc1ccc(N2C(=O)CN(CCc3cccc(OC)c3)C3CS(=O)(=O)CC32)cc1 (configuration not stated) | n | n | x
Cc1cc(C)c2c(C)c(C(=O)NCC(C)(C)N(C)C)sc2n1 | n | n | n
Brc1nc(Br)n(CCN2CCCCC2)n1 | n | n | x
Cc1ccnc(NC(=O)CN(C)C(=O)c2cc(C)n(C3CC3)c2C)c1 | n | n | x
Cc1onc(-c2c(Cl)cccc2Cl)c1C(=O)N1CCN(c2nc3nccc(-c4cc(Cl)ccc4Cl)n3n2)CC1 | n | n | n
COc1cc(OC)c(OC)cc1C=C1N=C(c2ccccc2Cl)OC1=O | n | n | x
O=C(CN1CN(c2ccccc2)C2(CCN(C(=O)c3ccc(Cl)cc3Cl)CC2)C1=O)N1CCCC1 | n | n | n
COc1ccc(CCN2COc3ccc4c(c3C2)O/C(=C\c2ccncc2)C4=O)cc1 | n | n | n
COc1ccc(CCOc2nc(-c3ccc(Cl)c(Cl)c3)n(-c3cccc(NC(=O)c4cccc(OC)c4)c3)n2)cc1 | n | n | n
O=C(C=Cc1ccccc1OC(F)F)c1ccc(F)cc1 | n | n | 43
CCOC(=O)C1CCCN(c2cn[nH]c(=O)c2Cl)C1 (configuration not stated) | n | n | x
CCC(C)(C)C(=O)N1CCN(c2ccc(NC(=O)c3ccco3)cn2)CC1 | n | n | n
CCOC(=O)COc1cc2c(-c3cc4ccccc4o3)cc(=O)oc2cc1C | n | n | n

Source: PubChem BioAssay
